# The entries come from a sample that favours hits as a whole.
# Calb biofilm kill: clotrimazole potentiators killing Candida biofilms, primary screen, with clotrimazole, Alamar Blue | C. albicans biofilm + clotrimazole | inhibition, % at 6 µM | hit rate 0.14% among 85,000;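 active = inhibition above 20%; inactive = inhibition below 20%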;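 note: preformed 24 hr biofilms exposed to compound for 48 hr; 0% = biofilm without compound and 100% = blank killed by clotrimazole plus chlorhexidine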
# hDAT+cocaine: changed hDAT dopamine uptake under cocaine IC80, either direction, primary screen, cocaine antagonist project, cell-based, LLC-PK1 hDAT, [14C]-dopamine uptake, MLSMR. Sodium-dependent dopamine transporter (Homo sapiens), Q01959. LLC-PK1 hDAT cells, [14C]-dopamine uptake with cocaine IC80; actives deviate in either direction. B-score at 10 µM. hit rate 1.3% among 110,000. AID 449768, 2010;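 active = Z score or B-score, a plate-position-corrected score, falls beyond the plate's 99.7% confidence bounds, in either direction; inactive = both scores lie inside the 99.7% bounds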;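 note: scored against the spread of the other compound wells on the same plate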
# D1 allo mod: D1 CRE-luciferase signal change, two-sided – cell-based, HEK293 D1, dopamine EC30, D1 allosteric modulator project, primary screen; D(1A) dopamine receptor (Homo sapiens), P21728; hit rate 5.9% among 58,000; dopamine EC30 potentiation; actives deviate in either direction; B-score at 10 µM;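 active = luminescence count or its row- and column-corrected plate score outside the 99.7% band of the plate's sample wells, on either side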
# Target sequence (P21728 whole entry, looked up): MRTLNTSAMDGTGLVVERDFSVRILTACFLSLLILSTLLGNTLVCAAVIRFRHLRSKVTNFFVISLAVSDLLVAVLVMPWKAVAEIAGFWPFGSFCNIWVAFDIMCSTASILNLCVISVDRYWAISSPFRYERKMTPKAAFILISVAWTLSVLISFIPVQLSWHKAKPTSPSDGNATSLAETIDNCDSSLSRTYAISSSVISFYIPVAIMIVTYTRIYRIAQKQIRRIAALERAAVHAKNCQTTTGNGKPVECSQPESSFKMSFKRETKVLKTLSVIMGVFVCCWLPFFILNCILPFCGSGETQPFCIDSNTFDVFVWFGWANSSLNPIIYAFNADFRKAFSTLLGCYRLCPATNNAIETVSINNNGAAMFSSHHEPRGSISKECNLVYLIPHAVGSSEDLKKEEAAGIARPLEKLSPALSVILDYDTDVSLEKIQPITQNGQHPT
# PLAP activator: PLAP enzyme activators, biochemical, luminescence, HTS; purified PLAP enzyme, luminescent substrate read-out; stronger effect = higher value; activation fold at 20 µM; hit rate 1.2% among 96,000; AID 696, 2007; in the data active = activation fold above about 2
# HePTP inhibitor: inhibitors of human HePTP phosphatase, primary screen, biochemical, absorbance, leukemia target | recombinant HePTP phosphatase activity, OD absorbance | Tyrosine-protein phosphatase non-receptor type 7 (Homo sapiens), P35236 | AID 521, 2006 | hit rate 0.64% among 110,000 | inhibition, % at 20 µM; in the data active = inhibition above about 50%;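 note: plate controls were vehicle for no effect and reference inhibitor for full effect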
# TNAP act DEA: human TNAP enzyme activators, primary screen, biochemical, luminescent, intermediate phosphate acceptor level. 64,000 tested, under 10 active. activation factor at 20 µM. purified TNAP, CDP-star luminescence, 100 mM DEA, 30 min; stronger effect = higher value; scale: 0 levamisole-inhibited, 1 vehicle-only enzyme;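 active = activation factor of at least 2 at 20 µM, relative to controls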
# Starred values were filed as active, the others as inactive; . = no result shown.
SMILES,Calb biofilm kill,hDAT+cocaine,D1 allo mod,PLAP activator,HePTP inhibitor,TNAP act DEA
N#CCC(=O)N/N=C/c1ccc(O)cc1O,.,.,.,.,-13,.
O=[N+]([O-])c1cncc([N+](=O)[O-])c1Nc1ccc(Cl)cn1,.,.,.,.,87*,.
O=C(NCCNC(=O)c1cccs1)c1ccco1,12,0.9,.,0.8,-9,1
Cc1ccc(C(=O)Nc2nc(C(C)(C)C)cs2)s1,-2,0.36,.,0.8,.,.
CCn1cc(C(=O)O)c(=O)c2cc(-c3ccco3)ccc21,.,.,.,.,17,.
Cc1ccc(S(=O)(=O)N(C)c2ccc(C(=O)N3CCN(Cc4ccc5c(c4)OCO5)CC3)cc2)cc1,5,0.57,.,2*,.,.
O=c1oc2c(CN3CCOCC3)c(O)ccc2cc1-c1nc2ccccc2[nH]1,.,.,.,.,2,.
CCC(C)(C)n1nnnc1C(c1ccc2ncccc2c1)N1CCN(Cc2ccc3c(c2)OCO3)CC1 (stereo not drawn),4,1.6,0.23,2.1*,-1,1
CCOC(=O)Cc1csc(NC(=O)c2cccs2)n1,5,0.072,-0.26,1.1,10,0.9
CC(C)Oc1ccc(C(=O)N2CCC(Cc3ccccc3)CC2)cc1,.,.,.,.,-10,.
CCOc1ccc(N2C(=O)CC(NCc3ccc(Cl)cc3Cl)C2=O)cc1 (stereo not drawn),.,.,.,.,104*,.
CCCCN(C)C(=O)CSc1nc(NCc2ccc(OC)cc2)c2ccccc2n1,7,2.5*,.,1.5,.,.
O=C(O)c1ccc(/C=C2\SC(=O)N(c3ccc(F)cc3)C2=O)cc1,.,.,.,.,100*,.
O=C(COc1ccccc1[N+](=O)[O-])Nc1ccc(Cl)cn1,.,.,.,.,5,.
COc1cc(C(=O)N2CCN(c3ccc(F)cc3)CC2)cc(OC)c1OC,.,.,.,.,3,.
O=C(N/N=C/c1ccco1)c1cc(-c2ccc3ccccc3c2)n[nH]1,0,.,.,2.7*,-2,.
CC1(C)Cc2c(sc3nc(SCc4ccccc4)n(CCc4ccccc4)c(=O)c23)CO1,.,.,.,.,7,.
CN1CCN(NC(=O)CN2C(=O)S/C(=C/c3ccccc3)C2=O)CC1,.,.,.,.,-7,.
CCC(C(=O)NC1CCCCC1)n1c(SCc2cccc(C)c2)nc2ccncc21 (stereo not drawn),.,-0.47,.,.,.,.
CC(=O)Oc1cccc(N2C(=O)C3C4C=CC(C4=C(C)C)C3C2=O)c1 (stereo not drawn),3,-9*,0.59,1.2,11,0.9
CC(=O)C1=C(C)NC(SCC(N)=O)=C(C#N)C1c1sccc1C (stereo not drawn),7,6.9*,.,1.1,.,.
Oc1ccc(Nc2nc(-c3ccccn3)cs2)cc1,.,.,.,.,6,.
O=C(Nc1cccc(-c2nc3ccccc3s2)c1)c1ccncc1,.,.,.,.,10,.
CC1(C)CC(=O)C2=C(C1)N(c1cccc(O)c1)C1=C(C2)C(=O)CC(C)(C)C1,6,-0.63,5.6*,1.6,3,0.9
O=C(NCc1ccc(Cl)cc1)c1cnccn1,1,-2.8*,.,1.2,.,.
SMILES,Calb biofilm kill,hDAT+cocaine,D1 allo mod,PLAP activator,HePTP inhibitor,TNAP act DEA
Cc1cccc(NC(=O)c2cc(-c3ccco3)nc3ccccc23)n1,3,-0.54,-3.7*,0.6,9,1
COc1ccc(-c2cc3nc(C)cc(N)n3n2)cc1,2,-8.4*,.,0.9,.,.
O=C(Nc1ccccc1)NC1CCCCC1,5,-0.037,.,0.8,89*,.
CCN(CC)S(=O)(=O)c1ccc2c3c(cccc13)C(=O)N2,3,2.5*,0.19,1.1,7,0.9
Cc1nc(NC(=O)c2ccc(Cl)cc2[N+](=O)[O-])sc1C,.,.,.,.,-14,.
N#Cc1c(NC(=O)C2CC3CCC2C3)sc2c1CCCCCC2 (stereo not drawn),.,.,.,.,4,.
O=C1/C(=C\c2cc(Cl)ccc2O)SC(=S)N1Cc1ccccc1,.,.,.,.,1,.
CC(=O)Nc1c(C)ccc2c1C(C)CC21CCCC1 (stereo not drawn),.,.,.,.,104*,.
COc1ccc(C)cc1NC(=O)CCC1CCCC1,.,.,.,.,104*,.
CC(=Nc1cccc(O)c1)c1sc2ccccc2c1O,14,-0.29,-4.3*,0.8,4,0.8
Cc1cc(OCC(=O)Nc2ccc(Cl)cc2C)ccc1Br,.,.,.,.,5,.
COc1cc(C(=O)OCC(=O)Nc2c(F)c(F)c(F)c(F)c2F)cc(OC)c1OC,-5,3.7*,1.2,1.2,0,1
COc1cccc(/C=N/NC(=O)CSc2nnc(C)n2-c2ccccc2)c1O,.,.,.,2.1*,.,.
Cc1cccc(-n2c(CCn3nc(C)c([N+](=O)[O-])c3C)n[nH]c2=S)c1,.,0.83,.,2.1*,.,.
Cc1ccccc1C(=O)NN1C(=O)/C(=C\c2ccc(N(C)C)cc2)SC1=S,.,.,.,.,-11,.
COc1ccc(S(=O)(=O)N(CC(=O)N2CCOCC2)Cc2ccccc2)cc1C,8,2.2,.,2*,.,.
Cc1c(C(=O)N2CC(C)OC(C)C2)sc2nc(-c3ccc(F)cc3)cn12 (stereo not drawn),10,.,-3*,1.4,-4,1
Cc1ccc(O)c(-c2cc(C(=O)NCc3ccncc3)[nH]n2)c1,8,2.4,-0.33,2.9*,4,1.3
O=C(Nc1cccc(-c2nnn(CC(=O)N3CCc4ccccc4C3)n2)c1)C1CCC1,8,1.1,0.49,2.3*,11,0.9
Nc1nc(SCc2ccc(Cl)cc2Cl)n[nH]1,0,-2.7,0.6,1.4,10,1
CCOC(=O)c1ccc(-c2ccc(/C=C3/C(C)=C(C#N)c4nc(N)c(C#N)c(C)c43)o2)cc1,.,.,.,.,5,.
CCC(=O)N1CCN(c2cc(N3CCOCC3)c(F)cc2[N+](=O)[O-])CC1,.,.,.,.,-13,.
c1cc(CN2CCN(C3CCCCC3)CC2)ccn1,.,.,.,.,-7,.
CC1(C)Cc2ccccc2/C(=C/C(=O)N2CCCCCC2)N1,-2,0.72,.,1.4,3,.
CCOC(=O)c1sc2ncn(/N=C/c3cccnc3)c(=O)c2c1C,7,-0.9,.,2.1*,.,.
CCOc1ccc(N2C(=O)c3cccnc3C2Nc2ccc(F)cc2)cc1 (stereo not drawn),8,1.3,0.012,1.3,3,1
O=C(C1CCCCC1)N1CCCC(c2nc3c(nnn3Cc3ccccc3)c(=O)[nH]2)C1 (stereo not drawn),4,2.4*,.,1.6,12,0.9
Cc1ccc2nc(N3CCN(Cc4ccc(F)cc4)C3=O)c(C)cc2c1,-7,2.2*,-0.27,0.9,-8,0.9

# Assay outcomes from PubChem BioAssay.
